According to PubChem BioAssay (NCATS):
Inconclusive results are not listed. The source made the active and inactive calls. Calls come from the whole dose curve; as a rule, active = well fitted cell-killing curve with a large enough effect; inconclusive = small, poorly fitted or top-dose-only effect, or effect the other way; inactive = no such curve, though single readings can be large or run the other way.

Experiment: Quantitative High-Throughput drug screen in 47 multiple myeloma cell lines against the NCATS MIPE library collection: ARP1_JJKsccF8 cell viability assay (AID 1918928; note: nearly all actives have a fitted effect of over 40% in size)
Settings: ARP1 myeloma cells viability, CellTiter-Glo ATP, 48 h; series mostly up to 45.8 µM; viability: at the top concentration
Source text: PI: Beverly A. Mock Ph.D.
Laboratory of Cancer Biology and Genetics,
Center for Cancer Research, National Cancer Institute,
National Institute of Health, Bethesda, Maryland
Drug resistance and disease progression are common in multiple myeloma (MM) patients, underscoring the need for new therapeutic combinations. […] We hypothesized that effective combinations would reduce MYC expression and enhance p16 activity. […] These preclinical data identify potentially useful drug combinations for evaluation in drug-resistant MM and reveal potential mechanisms of combined drug sensitivity.
Described herein is the primary MIPE qHTS used to cherrypick compounds. Validated compounds were then further tested for potential synergistic activiy.
[1] Peat TJ, Gaikwad SM, Dubois W, Gyabaah-Kessie N, Zhang S, Gorjifard S, Phyo Z, Andres M, Hughitt VK, Simpson RM, Miller MA, Girvin AT, Taylor A, Williams D, D'Antonio N, Zhang Y, Rajagopalan A, Flietner E, Wilson K, Zhang X, Shinn P, Klumpp-Thomas C, McKnight C, Itkin Z, Chen L, Kazandijian D, Zhang J, Michalowski AM, Simmons JK, Keats J, Thomas CJ, Mock BA. Drug combinations identified by high-throughput screening promote cell cycle transition and upregulate Smad pathways in myeloma. Cancer Lett. 2023 Aug 1;568:216284. doi: 10.1016/j.canlet.2023.216284. Epub 2023 Jun 24. PMID: 37356470; PMCID: PMC10408729.
SEQUENCE No. (e.g., 1, 2, 3, etc.); […] (e.g., Cells, Incubation, Reagent, etc.); VALUE and DESCRIPTION.
1; Cells; 5 uL; white, solid bottom 1536-well Greiner assay plate.
2; Compounds; 23 nL; Kalypsis pin tool (Wako USA) equipped with a 1536-well pin head to transfer to the assay plates.
3; Incubation; 48 hours; 37C incubation.
4; Reagent;5uL; CellTiter Glo (Promega).
5; Detector; 425V; Luminescence; Viewlux PerkinElmer.
NOTES (numbers refer to Sequence numbers above)
1. The cell-based screening methods employed in this study were like those previously published. Briefly, the corresponding myeloma cell lines were screened in 1,536-well plates with 500 cells, 5-uL per well for inhibition of cell viability (assessed by measuring ATP levels with CellTiterGlo).
2. NCATS MIPE 4.0 library of approved and investigational drugs were added using the Kalypsis pin tool. Wells treated with DMSO only for 100% viability and media only cells for 0% viability were used as controls.
3. The assay plates were covered and incubated for 48 hours in a 37C, 5% CO2 incubator with controlled humidity.
4. After 48 hours, CellTilter-GloTM luminescent substrate mix (Promega) reagent was added to the assay plate and plates we incubated for 5 min at room temperature.
5. Signal was measured as median relative luminescence units on a ViewLux (PerkinElmer) multiplate reader.
[1] Heske CM, Davis MI, Baumgart JT, Wilson K, Gormally MV, Chen L, Zhang X, Ceribelli M, Duveau DY, Guha R, Ferrer M, Arnaldez FI, Ji J, Tran HL, Zhang Y, Mendoza A, Helman LJ, Thomas CJ. Matrix Screen Identifies Synergistic Combination of PARP Inhibitors and Nicotinamide Phosphoribosyltransferase (NAMPT) Inhibitors in Ewing Sarcoma. Clin Cancer Res. 2017 Dec 1;23(23):7301-7311. doi: 10.1158/1078-0432.CCR-17-1121. Epub 2017 Sep 12. PMID: 28899971; PMCID: PMC6636827.
Potency is the fitted concentration of half-maximal effect.

Row | Compound | viability | Potency
1 | OCCn1cc(-c2cnc3nnn(Cc4ccc5ncccc5c4)c3n2)cn1 | 96.5% (inactive) | –
2 | COc1cc2nccc(Oc3ccc(NC(=O)NC4CC4)c(Cl)c3)c2cc1C(N)=O | – | 14.8 µM (active)
3 | COc1ccc(C2=N[C@H](c3ccc(Cl)cc3)[C@H](c3ccc(Cl)cc3)N2C(=O)N2CCNC(=O)C2)c(OC(C)C)c1 | – | 16.6 µM (active)
4 | NNCCc1ccccc1 | – | 20.9 µM (active)
5 | COc1nc(-c2ccc3c(c2)OCO3)n(-c2ccc(NC(=O)CSc3ccccc3)cc2)n1 | 94.4% (inactive) | –
6 | CC(C)OC(=O)C1=CN(C(=O)c2ccc(F)c(F)c2)CC(C)(C)c2c1[nH]c1ccccc21 | 93.1% (inactive) | –
7 | NC[C@H](O)c1ccc(O)c(O)c1 | 114% (inactive) | –
8 | CNCc1ccc(-c2[nH]c3cc(F)cc4c3c2CCNC4=O)cc1 | 83.5% (inactive) | –
9 | CCn1c(-c2nonc2N)nc2cnc(Oc3cccc(NC(=O)c4ccc(OCCN5CCOCC5)cc4)c3)cc21 | – | 18.7 µM (active)
10 | Cc1cc2c(C(C)C)c(O)c(O)c(C=O)c2c(O)c1-c1c(C)cc2c(C(C)C)c(O)c(O)c(C=O)c2c1O | – | 10.5 µM (active)
11 | O=C1CCC(N2C(=O)c3ccccc3C2=O)C(=O)N1 (stereo not given) | – | 0.0662 µM (active)
12 | CO[C@@H]1[C@H](N(C)C(=O)c2ccccc2)C[C@H]2O[C@]1(C)n1c3ccccc3c3c4c(c5c6ccccc6n2c5c31)C(=O)NC4 | – | 2.35 µM (active)
13 | O=c1n(CCCN2CCN(c3cccc(Cl)c3)CC2)nc2ccccn12 | 98.1% (inactive) | –
14 | COc1ccc(CC2=NN3C([C@@H](CCc4ccccc4)[C@@H](C)O)=NC(C)C3C(=O)N2)cc1OC (stereo not given in full) | 95.2% (inactive) | –
15 | O=C(c1cc(Cc2n[nH]c(=O)c3ccccc23)ccc1F)N1CCN(C(=O)C2CC2)CC1 | 86.7% (inactive) | –
16 | CC1(C)Cc2c(-c3ccccc3)c(-c3ccc(Cl)cc3)c(CC(=O)O)n2C1 | – | 23.5 µM (active)
17 | CCCCNc1cc(C(=O)O)cc(S(N)(=O)=O)c1Oc1ccccc1 | 103% (inactive) | –
18 | CC(=O)Oc1ccccc1C(=O)O | 96.1% (inactive) | –
19 | COc1ccc2nc(S(=O)Cc3ncc(C)c(OC)c3C)[nH]c2c1 (stereo not given) | 118% (inactive) | –
20 | CCC(C)(C)C(=O)O[C@H]1C[C@@H](C)C=C2C=C[C@H](C)[C@H](CC[C@@H]3C[C@@H](O)CC(=O)O3)[C@H]21 | – | 20.9 µM (active)

Row | Compound | viability | Potency
21 | Oc1cccc(-c2nc(N3CCOCC3)c3oc4ncccc4c3n2)c1 | – | 0.0241 µM (active)
22 | Cc1cccc(-c2nn(C(=S)Nc3ccccc3)cc2-c2ccnc3ccccc23)n1 | 79.7% (inactive) | –
23 | COc1ccc(-c2ccc3c(N4CCOCC4)nc(N4C[C@@H](C)O[C@@H](C)C4)nc3n2)cc1CO | – | 0.264 µM (active)
24 | NC(=O)c1ccc(I)c([N+](=O)[O-])c1 | 71.8% (inactive) | –
25 | Cc1cc([C@@H](C)Nc2ccccc2C(=O)O)c2nc(N3CCOCC3)cc(=O)n2c1 | – | 0.481 µM (active)
26 | CCN(c1ccccc1)c1cc(NC)[n+](C)c(C)n1 | – | 23.5 µM (active)
27 | Cc1c(CN2CCN(C(=O)C(C)C)CC2)sc2c(N3CCOCC3)nc(-c3cnc(N)nc3)nc12 | – | 0.0235 µM (active)
28 | CCOc1cc(N2CCC(O)CC2)ccc1Nc1ncc2c(n1)N(C)c1ccccc1C(=O)N2C | – | 10.5 µM (active)
29 | Cc1ccc(N(CC2=NCCN2)c2cccc(O)c2)cc1 | – | 29.6 µM (active)
30 | COc1ccc(CCN2CCN(CCCc3ccccc3)CC2)cc1OC | 76.7% (inactive) | –
31 | Cc1cc(C=c2sc3nc4ccccc4n3c2=O)c(C)n1-c1ccccc1 | – | 6.62 µM (active)
32 | COc1ccc([C@@H]2CC(=O)c3c(O)cc(O[C@@H]4O[C@H](CO[C@@H]5O[C@@H](C)[C@H](O)[C@@H](O)[C@@H]5O)[C@@H](O)[C@H](O)[C@@H]4O)cc3O2)cc1O | – | inactive
33 | CC1(C)SCCN(S(=O)(=O)c2ccc(OCC#CCO)cc2)[C@@H]1C(=O)NO | – | 2.35 µM (active)
34 | Cc1n[nH]c(C)c1Cc1sc2c(c1C(=O)N1C[C@H](O)CO1)c(=O)n(C)c(=O)n2CC(C)C | 115% (inactive) | –
35 | CCOC(=O)N1CCC(=C2c3ccc(Cl)cc3CCc3cccnc32)CC1 | – | 20.9 µM (active)
36 | Cn1cnc2c(F)c(Nc3ccc(Br)cc3Cl)c(C(=O)NOCCO)cc21 | 80.7% (inactive) | –
37 | CC(C)C[C@H](NC(=O)[C@@H](O)[C@H](N)Cc1ccccc1)C(=O)O | – | 16.6 µM (active)
38 | Nc1ccc(S(=O)(=O)Nc2ccnn2-c2ccccc2)cc1 | 122% (inactive) | –
39 | CCOc1ccc(Cc2cc([C@@H]3O[C@H](CO)[C@@H](O)[C@H](O)[C@@H]3O)ccc2Cl)cc1 | 112% (inactive) | –
40 | NC(N)=NC(=O)c1nc(Cl)c(N)nc1N | 117% (inactive) | –
